Measurements taken from the supplement of paper PMC10849652.
The full data set covers some 7,900 targets. This sample favours those with a hit. About 0.6% of all pairs of compound and target were hits.

Legend:
Assay in all cases: log2 fold change, soluble protein after heating vs DMSO (PISA); higher = thermal stabilisation; K562 cells, 10 uM, 30 min; active = over 0.2 and 3.5 SD of the protein, either way, in both replicates (recomputed)
[1] = compound: NC(=O)Nc1cc(-c2cccc(F)c2)sc1C(=O)N[C@H]1CCCNC1
Summary of the method: (§1)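 K562 cells at 2×10^6 cells/mL were given 10 μM compound for 30 min. Aliquots then went through 3 min of heating across 48°C-58°C, were pooled, and were extracted in PBS with 0.5% NP-40 at 4°C, and the supernatant after 21,000xg for 90 min was quantified by TMTpro 16plex LC-MS/MS with channel sums equalised. Thermal stability relative to control samples, from duplicates, is given as log2 fold change.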

[2] = compound: NC(=O)c1cnc(N[C@@H]2CCCC[C@@H]2N)nc1Nc1cccc(-n2nccn2)c1
Summary of the method: as §1

[3] = compound: NC1(c2ccc(-c3nc4ccn5c(=O)[nH]nc5c4cc3-c3ccccc3)cc2)CCC1
Summary of the method: as §1

[4] = compound: NCC(=O)Nc1ccc(-n2nc(C(F)(F)F)cc2-c2ccc3c(ccc4ccccc43)c2)cc1
Summary of the method: as §1

entinostat = compound: Nc1ccccc1NC(=O)c1ccc(CNC(=O)OCc2cccnc2)cc1 [entinostat]
Summary of the method: as §1

vorinostat = compound: O=C(CCCCCCC(=O)Nc1ccccc1)NO [vorinostat]
Summary of the method: as §1

citarinostat = compound: O=C(CCCCCCNC(=O)c1cnc(N(c2ccccc2)c2ccccc2Cl)nc1)NO [citarinostat]
Summary of the method: as §1

silmitasertib = compound: O=C(O)c1ccc2c(c1)nc(Nc1cccc(Cl)c1)c1ccncc12 [silmitasertib]
Summary of the method: as §1

[5] = compound: O=C1NC(=O)C(c2cnc3ccccn23)=C1c1cn2c3c(cc(F)cc13)CN(C(=O)N1CCCCC1)CC2
Summary of the method: as §1

[6] = compound: c1cc(OCCN2CCCCC2)cc(-c2n[nH]c3ccc(-c4nnc[nH]4)cc23)c1
Summary of the method: as §1

Measured: log2 fold change

UBLCP1 (UniProt Q8WVY7)
UniProt Q8WVY7, sequence (Q8WVY7 whole entry, looked up): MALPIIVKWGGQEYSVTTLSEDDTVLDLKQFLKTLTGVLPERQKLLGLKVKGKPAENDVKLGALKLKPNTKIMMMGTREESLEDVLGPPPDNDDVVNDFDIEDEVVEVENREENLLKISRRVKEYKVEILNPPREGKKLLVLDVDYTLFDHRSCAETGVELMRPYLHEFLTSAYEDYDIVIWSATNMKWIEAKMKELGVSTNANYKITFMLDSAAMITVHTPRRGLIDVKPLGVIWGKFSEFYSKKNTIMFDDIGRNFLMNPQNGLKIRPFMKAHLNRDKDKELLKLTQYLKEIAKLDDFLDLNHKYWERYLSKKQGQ
inactive: [1] -0.084 | [2] -0.009 | [3] -0.165 | [4] -0.048 | entinostat 0.122 | vorinostat 0 | citarinostat 0.085 | silmitasertib 0.049 | [5] -0.142 | [6] 0.035

UBA52 (UniProt P62987)
inactive: [1] 0.067 | [2] 0.158 | [3] 0.366 | [4] 0.178 | entinostat 0 | vorinostat 0.029 | citarinostat -0.112 | silmitasertib 0.158 | [5] 0.246 | [6] -0.216

TMEM161B (UniProt Q8NDZ6)
inactive: [1] -0.056 | [2] 0.029 | [3] -0.017 | [4] -0.073 | entinostat 0.041 | vorinostat 0.097 | citarinostat 0.036 | silmitasertib -0.011 | [5] 0.003 | [6] -0.03

TPR (UniProt P12270)
active: silmitasertib 0.3
inactive: [1] 0.09 | [2] -0.039 | [3] 0.06 | [4] -0.032 | entinostat -0.019 | vorinostat -0.084 | citarinostat 0.008 | [5] 0.085 | [6] 0.005

UBE2Q1 (UniProt Q7Z7E8)
UniProt Q7Z7E8, sequence (Q7Z7E8 whole entry, looked up): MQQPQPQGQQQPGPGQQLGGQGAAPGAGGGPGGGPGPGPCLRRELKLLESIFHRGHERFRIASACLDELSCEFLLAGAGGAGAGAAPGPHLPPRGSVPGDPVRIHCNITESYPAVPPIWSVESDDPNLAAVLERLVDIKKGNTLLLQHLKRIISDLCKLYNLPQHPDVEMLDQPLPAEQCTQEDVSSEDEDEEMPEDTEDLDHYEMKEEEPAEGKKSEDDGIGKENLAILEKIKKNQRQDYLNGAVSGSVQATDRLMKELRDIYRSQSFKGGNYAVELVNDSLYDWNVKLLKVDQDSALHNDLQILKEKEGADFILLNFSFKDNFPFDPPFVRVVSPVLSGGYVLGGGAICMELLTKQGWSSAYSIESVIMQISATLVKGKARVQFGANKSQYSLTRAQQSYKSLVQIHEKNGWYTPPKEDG
inactive: [1] -0.01 | [2] -0.059 | [3] -0.084 | [4] -0.012 | entinostat 0.03 | vorinostat 0.084 | citarinostat 0.029 | silmitasertib 0.074 | [5] -0.035 | [6] -0.035

TRAPPC13 isoform 5 (UniProt A5PLN9)
inactive: [1] -0.01 | [2] -0.248 | [3] -0.269 | [4] -0.148 | entinostat 0.045 | vorinostat 0.079 | citarinostat 0.136 | silmitasertib 0.017 | [5] -0.016 | [6] -0.13

TTC4 (UniProt O95801)
inactive: [1] -0.071 | [2] -0.047 | [3] -0.064 | [4] -0.073 | entinostat 0.069 | vorinostat 0.077 | citarinostat 0.064 | silmitasertib 0.074 | [5] -0.051 | [6] -0.014

VPS11 (UniProt Q9H270)
inactive: [1] -0.012 | [2] -0.053 | [3] -0.159 | [4] -0.028 | entinostat 0.015 | vorinostat 0.145 | citarinostat 0.065 | silmitasertib 0.025 | [5] 0.024 | [6] 0.084

XPO6 (UniProt Q96QU8)
inactive: [1] 0.068 | [2] -0.103 | [3] -0.154 | [4] -0.118 | entinostat 0.025 | vorinostat 0.048 | citarinostat 0.085 | silmitasertib 0.01 | [5] 0.099 | [6] -0.038

WDR46 (UniProt O15213)
inactive: [1] 0.098 | [2] 0.083 | [3] 0.253 | [4] 0.177 | entinostat -0.027 | vorinostat -0.042 | citarinostat -0.139 | silmitasertib 0.173 | [5] 0.257 | [6] -0.143

XIAP (UniProt P98170)
inactive: [1] -0.004 | [2] -0.12 | [3] -0.113 | [4] -0.001 | entinostat 0.009 | vorinostat 0.053 | citarinostat 0.091 | silmitasertib -0.029 | [5] -0.047 | [6] -0.106

UHRF1BP1 (UniProt Q6BDS2)
inactive: [1] -0.019 | [2] 0.074 | [3] 0.019 | [4] 0.029 | entinostat -0.058 | vorinostat 0.004 | citarinostat -0.012 | silmitasertib -0.043 | [5] -0.032 | [6] 0.007

UBA1 (UniProt P22314)
inactive: [1] -0.044 | [2] -0.112 | [3] -0.275 | [4] -0.101 | entinostat 0.159 | vorinostat 0.167 | citarinostat 0.125 | silmitasertib 0.018 | [5] -0.013 | [6] -0.028

WDR62 isoform 4 (UniProt O43379)
UniProt O43379, sequence (O43379 whole entry, looked up): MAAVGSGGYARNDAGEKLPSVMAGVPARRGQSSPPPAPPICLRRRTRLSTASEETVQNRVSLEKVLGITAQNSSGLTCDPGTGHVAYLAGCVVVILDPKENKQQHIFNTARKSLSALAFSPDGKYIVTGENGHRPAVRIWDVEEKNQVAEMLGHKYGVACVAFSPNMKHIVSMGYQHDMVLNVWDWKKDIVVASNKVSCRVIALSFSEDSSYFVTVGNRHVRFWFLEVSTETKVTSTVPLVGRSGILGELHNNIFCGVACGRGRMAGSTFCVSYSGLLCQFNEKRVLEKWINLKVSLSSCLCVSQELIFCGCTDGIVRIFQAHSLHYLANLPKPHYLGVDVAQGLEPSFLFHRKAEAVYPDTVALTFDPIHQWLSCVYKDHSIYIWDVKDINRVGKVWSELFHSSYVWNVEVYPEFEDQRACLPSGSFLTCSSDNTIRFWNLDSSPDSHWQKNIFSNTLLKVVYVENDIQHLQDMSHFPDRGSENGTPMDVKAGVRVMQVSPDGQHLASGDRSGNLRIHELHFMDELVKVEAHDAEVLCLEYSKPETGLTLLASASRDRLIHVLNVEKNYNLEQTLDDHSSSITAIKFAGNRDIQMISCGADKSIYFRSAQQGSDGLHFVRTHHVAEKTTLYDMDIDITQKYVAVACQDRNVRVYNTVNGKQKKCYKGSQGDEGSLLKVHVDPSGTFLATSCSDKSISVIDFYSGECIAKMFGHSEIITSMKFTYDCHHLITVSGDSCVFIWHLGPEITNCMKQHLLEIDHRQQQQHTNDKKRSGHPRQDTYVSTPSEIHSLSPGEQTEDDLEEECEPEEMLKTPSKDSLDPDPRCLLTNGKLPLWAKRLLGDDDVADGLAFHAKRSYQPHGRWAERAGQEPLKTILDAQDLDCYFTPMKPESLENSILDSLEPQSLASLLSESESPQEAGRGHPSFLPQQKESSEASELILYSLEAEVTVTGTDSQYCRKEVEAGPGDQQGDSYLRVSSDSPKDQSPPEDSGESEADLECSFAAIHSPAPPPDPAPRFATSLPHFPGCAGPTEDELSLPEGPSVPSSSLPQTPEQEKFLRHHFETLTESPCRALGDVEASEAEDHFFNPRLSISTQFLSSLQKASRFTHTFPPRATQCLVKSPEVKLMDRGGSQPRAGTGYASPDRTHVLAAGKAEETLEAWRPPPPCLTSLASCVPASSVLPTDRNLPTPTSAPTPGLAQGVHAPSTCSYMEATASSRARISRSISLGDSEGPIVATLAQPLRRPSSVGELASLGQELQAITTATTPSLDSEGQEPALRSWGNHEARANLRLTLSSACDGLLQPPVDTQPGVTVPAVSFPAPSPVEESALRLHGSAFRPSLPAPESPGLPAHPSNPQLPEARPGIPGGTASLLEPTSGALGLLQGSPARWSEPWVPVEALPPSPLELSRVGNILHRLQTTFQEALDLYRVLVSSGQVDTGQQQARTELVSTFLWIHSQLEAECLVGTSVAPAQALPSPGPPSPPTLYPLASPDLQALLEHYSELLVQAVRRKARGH
inactive: [1] -0.07 | [2] -0.099 | [3] -0.052 | [4] -0.038 | entinostat 0 | vorinostat 0.05 | citarinostat 0.054 | silmitasertib 0.073 | [5] 0.01 | [6] -0.07

UBAP1 isoform 4 (UniProt Q9NZ09)
inactive: [1] -0.035 | [2] -0.005 | [3] -0.052 | [4] 0.002 | entinostat -0.027 | vorinostat -0.019 | citarinostat 0.193 | silmitasertib 0.064 | [5] -0.032 | [6] -0.049

TMEM161A (UniProt Q9NX61)
inactive: [1] 0.043 | [2] 0.012 | [3] -0.132 | [4] -0.101 | entinostat 0.049 | vorinostat 0.006 | citarinostat 0.083 | silmitasertib -0.023 | [5] -0.009 | [6] -0.098

USP15 (UniProt Q9Y4E8)
inactive: [1] -0.017 | [2] -0.078 | [3] -0.185 | [4] -0.066 | entinostat 0.052 | vorinostat 0.044 | citarinostat 0.064 | silmitasertib 0.035 | [5] -0.016 | [6] -0.022

UTP4 (UniProt Q969X6)
inactive: [1] 0.049 | [2] 0.033 | [3] 0.075 | [4] 0.05 | entinostat -0.037 | vorinostat -0.051 | citarinostat -0.002 | silmitasertib 0.064 | [5] 0.06 | [6] -0.03

VARS2, A0A0G2JL52
inactive: [1] 0.013 | [2] -0.01 | [3] -0.087 | [4] -0.062 | entinostat 0.028 | vorinostat 0.106 | citarinostat 0.006 | silmitasertib -0.005 | [5] -0.048 | [6] -0.017

VPS53 isoform 4 (UniProt Q5VIR6)
UniProt Q5VIR6, sequence (Q5VIR6 whole entry, looked up): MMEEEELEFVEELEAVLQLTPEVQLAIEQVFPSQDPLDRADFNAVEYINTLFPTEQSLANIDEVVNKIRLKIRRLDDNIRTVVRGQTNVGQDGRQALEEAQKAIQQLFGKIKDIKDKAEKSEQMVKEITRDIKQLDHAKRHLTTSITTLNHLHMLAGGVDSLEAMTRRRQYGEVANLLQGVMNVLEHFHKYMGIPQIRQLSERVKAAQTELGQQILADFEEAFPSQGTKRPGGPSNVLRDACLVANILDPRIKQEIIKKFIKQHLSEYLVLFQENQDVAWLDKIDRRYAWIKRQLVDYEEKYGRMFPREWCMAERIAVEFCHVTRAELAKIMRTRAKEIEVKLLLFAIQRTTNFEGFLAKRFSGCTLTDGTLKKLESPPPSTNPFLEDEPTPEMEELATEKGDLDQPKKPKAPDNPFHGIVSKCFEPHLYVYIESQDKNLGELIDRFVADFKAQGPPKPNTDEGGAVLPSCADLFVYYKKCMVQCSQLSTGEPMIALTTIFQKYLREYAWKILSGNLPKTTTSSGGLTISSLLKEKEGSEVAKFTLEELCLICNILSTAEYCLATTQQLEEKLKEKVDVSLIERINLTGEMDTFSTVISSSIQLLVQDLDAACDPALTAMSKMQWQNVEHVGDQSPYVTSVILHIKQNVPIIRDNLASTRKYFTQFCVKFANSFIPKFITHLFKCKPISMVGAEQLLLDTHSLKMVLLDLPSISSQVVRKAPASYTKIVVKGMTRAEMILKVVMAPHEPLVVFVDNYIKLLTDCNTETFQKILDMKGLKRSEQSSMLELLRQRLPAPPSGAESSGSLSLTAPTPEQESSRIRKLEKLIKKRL
inactive: [1] -0.036 | [2] -0.062 | [3] -0.105 | [4] -0.021 | entinostat 0.052 | vorinostat 0.018 | citarinostat 0.025 | silmitasertib 0.063 | [5] -0.066 | [6] -0.02

VPS39 (UniProt Q96JC1)
UniProt Q96JC1, sequence (Q96JC1 whole entry, looked up): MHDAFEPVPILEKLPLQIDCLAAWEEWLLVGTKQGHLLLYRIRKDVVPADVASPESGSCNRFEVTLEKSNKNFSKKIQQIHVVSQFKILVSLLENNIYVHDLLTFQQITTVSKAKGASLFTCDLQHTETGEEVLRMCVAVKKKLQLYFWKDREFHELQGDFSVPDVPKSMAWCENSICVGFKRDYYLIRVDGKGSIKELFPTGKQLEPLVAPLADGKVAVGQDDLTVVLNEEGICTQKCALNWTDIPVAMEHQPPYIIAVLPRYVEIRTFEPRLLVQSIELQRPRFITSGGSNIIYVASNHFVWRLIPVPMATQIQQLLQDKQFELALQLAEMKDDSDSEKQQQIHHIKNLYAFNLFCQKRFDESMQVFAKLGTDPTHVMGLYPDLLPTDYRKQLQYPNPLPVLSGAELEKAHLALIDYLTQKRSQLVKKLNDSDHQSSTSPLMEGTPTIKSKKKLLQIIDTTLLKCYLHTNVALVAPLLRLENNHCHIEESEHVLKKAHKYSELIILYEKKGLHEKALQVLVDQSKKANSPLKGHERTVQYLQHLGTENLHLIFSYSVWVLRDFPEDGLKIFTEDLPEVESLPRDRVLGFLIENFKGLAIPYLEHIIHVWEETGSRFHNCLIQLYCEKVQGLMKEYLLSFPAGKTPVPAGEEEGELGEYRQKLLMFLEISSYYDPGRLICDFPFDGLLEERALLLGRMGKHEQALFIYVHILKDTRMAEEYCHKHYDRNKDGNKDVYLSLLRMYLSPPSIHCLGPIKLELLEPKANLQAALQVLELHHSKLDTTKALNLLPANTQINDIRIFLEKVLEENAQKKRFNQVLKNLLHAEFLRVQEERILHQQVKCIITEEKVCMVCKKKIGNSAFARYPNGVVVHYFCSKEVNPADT
inactive: [1] 0.026 | [2] -0.119 | [3] -0.195 | [4] -0.039 | entinostat 0.05 | vorinostat 0.101 | citarinostat 0.01 | silmitasertib -0.004 | [5] 0.055 | [6] -0.042

XPO5 (UniProt Q9HAV4)
inactive: [1] -0.025 | [2] -0.068 | [4] -0.074 | entinostat 0.046 | vorinostat 0.065 | citarinostat 0.068 | silmitasertib -0.003 | [5] -0.022 | [6] -0.042
active: [3] -0.234

XRCC6 (UniProt P12956)
inactive: [1] -0.064 | [2] -0.143 | [3] -0.139 | [4] -0.08 | entinostat 0.098 | vorinostat 0.134 | citarinostat 0.107 | silmitasertib 0.026 | [5] -0.119 | [6] -0.049

VPS33B (UniProt Q9H267)
inactive: [1] -0.013 | [2] -0.154 | [3] -0.118 | [4] -0.018 | entinostat 0.094 | vorinostat 0.072 | citarinostat 0.076 | silmitasertib -0.011 | [5] 0.017 | [6] -0.057

UBE2J1 (UniProt Q9Y385)
active: [5] -0.375
inactive: [1] 0.031 | [2] -0.038 | [3] 0.07 | [4] 0.017 | entinostat -0.077 | vorinostat -0.019 | citarinostat 0.041 | silmitasertib 0.042 | [6] -0.09

VPS16 (UniProt Q9H269)
UniProt Q9H269, sequence (Q9H269 whole entry, looked up): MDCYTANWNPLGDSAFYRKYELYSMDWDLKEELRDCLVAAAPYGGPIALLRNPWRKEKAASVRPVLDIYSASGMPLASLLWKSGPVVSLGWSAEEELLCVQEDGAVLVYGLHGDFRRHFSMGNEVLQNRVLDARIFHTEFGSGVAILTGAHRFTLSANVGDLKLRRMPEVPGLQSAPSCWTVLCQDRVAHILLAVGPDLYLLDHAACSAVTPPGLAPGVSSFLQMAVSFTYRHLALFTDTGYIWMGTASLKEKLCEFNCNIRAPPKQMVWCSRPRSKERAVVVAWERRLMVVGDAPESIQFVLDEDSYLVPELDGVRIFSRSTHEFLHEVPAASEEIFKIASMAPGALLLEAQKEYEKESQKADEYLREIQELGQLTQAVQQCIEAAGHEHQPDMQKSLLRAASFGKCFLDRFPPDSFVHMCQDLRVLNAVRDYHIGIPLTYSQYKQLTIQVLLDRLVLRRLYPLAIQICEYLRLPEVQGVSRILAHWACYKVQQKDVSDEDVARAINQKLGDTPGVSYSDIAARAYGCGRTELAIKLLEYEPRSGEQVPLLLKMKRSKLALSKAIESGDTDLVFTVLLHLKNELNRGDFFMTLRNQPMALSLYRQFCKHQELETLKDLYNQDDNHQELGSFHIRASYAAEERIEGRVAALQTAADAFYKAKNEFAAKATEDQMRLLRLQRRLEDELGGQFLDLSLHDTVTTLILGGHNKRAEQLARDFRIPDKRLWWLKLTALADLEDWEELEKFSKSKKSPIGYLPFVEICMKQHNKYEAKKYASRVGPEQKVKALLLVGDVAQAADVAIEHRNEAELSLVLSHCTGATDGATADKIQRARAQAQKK
inactive: [1] 0.041 | [2] -0.156 | [3] -0.211 | [4] 0.007 | entinostat 0.084 | vorinostat 0.16 | citarinostat 0.189 | silmitasertib 0.009 | [5] 0.122 | [6] 0

TMEM192 (UniProt Q8IY95)
inactive: [1] 0 | [2] -0.01 | [4] 0.01 | entinostat -0.017 | vorinostat -0.061 | citarinostat -0.02 | silmitasertib 0.037 | [5] 0.03 | [6] -0.005
active: [3] -0.374

TXNRD1 (UniProt Q16881)
inactive: [1] -0.082 | [2] -0.052 | [3] -0.077 | [4] -0.007 | entinostat -0.027 | vorinostat -0.005 | citarinostat 0.017 | silmitasertib -0.036 | [5] -0.122 | [6] 0.006

UBE4B isoform 4 (UniProt O95155)
inactive: [1] 0.005 | [2] -0.055 | [3] -0.113 | [4] -0.056 | entinostat 0.019 | vorinostat 0.023 | citarinostat 0.02 | silmitasertib 0.042 | [5] -0.082 | [6] -0.014

TMEM106B (UniProt Q9NUM4)
inactive: [1] -0.042 | [2] -0.038 | [3] -0.056 | [4] -0.016 | entinostat 0.008 | vorinostat -0.023 | citarinostat 0.022 | silmitasertib 0.034 | [5] 0 | [6] 0.046
